Assay results taken from ChEMBL document CHEMBL1157539, “Thousands of chemical starting points for antimalarial lead identification” (Nature, 2010).

Tested on: HepG2
Assay: GSK_TCMDC: Percent inhibition of human HepG2 cell line. Test compounds present at 10uM.
Format: functional

SMILES	Inhibition [%]
CO/C(=C\C=C\c1cc2cc(Cl)c(Cl)cc2[nH]1)C(=O)NCCCN1CCN(c2cccc(CCCO)c2)CC1	66
Cc1cc(CN2CC[C@H](NC(=O)c3ccc(Cl)c(Cl)c3)C2)ccc1OCCN1CCCC1.O=C(O)C(F)(F)F	56
O=C(N[C@@H](Cc1ccccc1)C(=O)NCCN1CCOCC1)c1ccc(O)c(-c2ccc(Cl)c(Cl)c2)c1	0
CCCc1nc2c(N3CCCN(C(=O)NC4CCCCC4)CC3)cccc2n1Cc1ccccn1	10
Cc1ccc2[nH]c(-c3cc(-c4cccc(C#N)c4)cnc3N)nc2c1.O=C(O)C(F)(F)F	40
CC(C)c1ccc(S(=O)(=O)N(c2ccc3c(c2)OCO3)C2CCN(Cc3ccccc3)C2)cc1 (stereo not drawn)	1
CCCCc1ccc(-c2ccc3[nH]c(C)c(Br)c(=O)c3c2)cc1	0
O=C(Nc1cccc(-c2cccc(-c3nc4cc(C(F)(F)F)ccc4[nH]3)c2)c1)c1cccnc1	57
O=C(Nc1cccc(F)c1)N[C@H]1CCN(CCCCCNC(=O)C2CC2c2ccc(Cl)c(Cl)c2)C1 (stereo partly drawn)	41
Cc1[nH]c(C)c(-c2ccc(-c3ccc(F)cc3)nc2)c(=O)c1Br	15
CN1CCN(CCCN(Cc2ccc(-c3ccc(CNCc4ccc5c(c4)OCO5)cc3)cc2)C(=O)CCC2CCCC2)CC1.O=C(O)C(F)(F)F	55
COc1ccccc1N=C1SC(=Cc2cn(CC(=O)N3CCCc4ccccc43)c3ccccc23)C(=O)N1C1CCCCC1	10
O=C(NC1CCN(CCN2CCC(c3cn(CCO)c4ccccc34)CC2)CC1)c1ccc(-c2ccc(C(F)(F)F)cc2)cc1	30
